# Test results published in PubChem BioAssay AID1259415 (National Center for Advancing Translational Sciences (NCATS), 2018).
# Hit rate of the full screen: of about 410,000 compounds, about 18,000 (4.4%) were called active. Not shown: some 7% with an inconclusive outcome. What follows is part of a selection rich in actives, with near analogues and random picks from the rest. Unmarked numbers belong to inactive results. No stated cut-off is given here; in the data, active means activity change below about -60%; inconclusive means no clear call, values can overlap the other calls; inactive means above about -39%.
# Experiment: qHTS Assay for inhibitors of the human cytomegalovirus (HCMV)
# Details: HFF cells, HCMV-luciferase reporter, 72 h; at 57.5 µM; active compounds read low
# How it was run: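 Two-dose cell screen: HFF monolayers treated with compounds and infected with luciferase-expressing HCMV at 1 PFU/cell, 72 h at 37C, then lysed for luciferase measurement.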
# On the % scale 0 is the no-effect control and ±100 the full control effect.
row,SMILES,"activity change, negative = inhibition"
1,Nc1[nH]c(C(=O)c2ccccc2)c(-c2ccncc2)c1C(=O)NCc1cccc2ccccc12,-19.1%
2,CCN(C(=O)CN1CCN(Cc2ccccc2)CC1)c1c(N)n(Cc2ccccc2)c(=O)[nH]c1=O,3.73%
3,Cc1cc(C)c2oc(C(=O)Nc3ccc(S(=O)(=O)N(C)c4ccccc4)cc3)cc(=O)c2c1,-2.92%
4,CN(C)Cc1c(C(=O)N/N=C/c2ccccc2OCc2ccc(F)cc2)nnn1-c1nonc1N,-6.09%
5,O=C(NCCCN1CCCC1=O)c1cccc(S(=O)(=O)NCc2ccccc2)c1,0.765%
6,Cc1ccc(-c2nn3c(=O)cc(CN4CCN(S(=O)(=O)c5ccc(Cl)cc5)CC4)nc3s2)cc1,-1.44%
7,COc1cc(OC)c2c(c1)OC(=O)CC2c1cc(OC)c(OC)c(OC)c1 (stereo not drawn),-7.37%
8,O=C(c1cccnc1)N1CCN(S(=O)(=O)c2cccs2)CC1,7.09%
9,COc1ccccc1CC(NC(C)=O)C(=O)NC1CCN(C(=O)Nc2ccccc2Cl)CC1 (stereo not drawn),0.54%
10,CCOC(=O)c1c(C)oc2nc(C)nc(N(CC(C)C)CC(C)C)c12,-31.4%
11,COc1ccccc1CNC(=O)c1ccc(CS(=O)c2ccccc2Cl)o1 (stereo not drawn),9.25%
12,Cc1ccc(NS(=O)(=O)c2ccc(C)c(NC(=O)COc3ccc4ccccc4c3)c2)c(C)c1,-81.5% (active)
13,COc1ccccc1N1CCN(c2ccc(=O)n(CC(=O)NCc3ccc(OC(C)C)cc3)n2)CC1,13.7%
14,Cn1c(=O)[nH]c(=O)c2c1nc(NCCc1ccccc1)n2Cc1ccc(F)cc1,26.5%
15,Cc1cc(C)c(C#N)c(Nc2cccc(Br)c2)n1,34%
16,Cc1ccc(S(=O)(=O)Oc2ccc(/C=N/NC(=O)c3c(Cl)cnn3C)cc2)cc1,22%
17,COc1ccc(CCNC(=O)CCc2cn(C)c3ccccc23)c(OC)c1,-11%
18,O=C(CSc1nc(-c2cccc(F)c2)[nH]c1-c1ccccc1)Nc1ccc2c(c1)OCO2,-87.5% (active)
19,CCc1ccc(Nc2n[n+](-c3ccccc3)c(-c3cccc(Cl)c3Cl)s2)cc1,-69.1% (active)
20,O=C(c1ccccc1)N1CC(=O)N2[C@@H](CO)[C@@H](c3ccc(Br)cc3)[C@@H]2C1,14.7%
21,CC(C)CNc1cccc2c1S(=O)(=O)N[C@H](CC(C)C)CO2,-24.9%
22,Cc1ccccc1N1CCN(C(=O)c2cccnc2)CC1,-6.56%

row,SMILES,"activity change, negative = inhibition"
1,COc1cc(Cl)c(NC(=O)CC(C)S(=O)(=O)c2cc3c(cc2C)NC(=O)CO3)c(OC)c1 (stereo not drawn),-4.28%
2,CCCOC(=O)c1c(NC(=O)c2cc3nc(-c4ccc(OC)cc4)cc(C(F)(F)F)n3n2)sc2c1CCCC2,-2.77%
3,Cc1ccc(-c2nnc(Nc3ccc(C(=O)N(C)C)cc3)c3ccccc23)cc1S(N)(=O)=O,-17.4%
4,CC(C)NS(=O)(=O)c1ccc(OCC(=O)NC2CCCCCC2)cc1,-39.9%
5,O=C(CCOc1ccccc1)N(Cc1cccnc1)c1nc2ccc(Cl)cc2s1,-5.41%
6,O=C(CSc1ccc(/C=N/NC(=O)c2cccc(F)c2)o1)Nc1ccccc1,-21.6%
7,c1c2c(cc3sc(N4CCCCC4)nc13)OCCO2,-64.2% (active)
8,CC[C@]12c3[nH]c4cc(CCC(=O)N(C)C)ccc4c3CCN1C(=O)[C@@H](CC(=O)NCCCN(C)C)C[C@@H]2C(=O)N1CCN(C(=O)c2ccco2)CC1,-18.4%
9,O=S(=O)(c1ccc2nc(N3CCN(c4cccc(Cl)c4)CC3)ccc2c1)N1CCCCC1,6.51%
10,COC(=O)C1CCN(C(=O)c2ccc3oc(Cc4ccc(Cl)cc4)nc3c2)CC1,8.67%
11,Cc1ccccc1C(CC(=O)c1cccs1)C(C#N)C#N (stereo not drawn),-89.2% (active)
12,CC(C)C[C@@H](COCc1ccc(Cl)cc1)N1CCN(C(=O)c2ccc(Cl)cc2Cl)CCC1=O,-13.1%
13,COc1ccc(C(=O)NC2CC(C)(C)NC(C)(C)C2)cc1OC,7.69%
14,CCN1CCN(c2ccc([N+](=O)[O-])cc2C#N)CC1,-36.6%
15,O=S1(=O)CC(N2CCSCC2)CN1Cc1cn(Cc2cccc(Cl)c2)nn1 (stereo not drawn),-0.598%
16,COCCCNC(=O)[C@H]1N2C(=O)c3ccccc3C2SC1(C)C (stereo partly drawn),36.2%
17,O=C(O)c1c(CNCc2cccc(F)c2)c2ccccc2n1Cc1ccccc1,8.63%
18,O=c1nc(N2CCOCC2)nc2n1CCO2,-26.3%
19,O=C(CCS(=O)(=O)c1ccc2c(c1)NC(=O)CO2)Nc1cccc(C(F)(F)F)c1,-106% (active)
20,CCn1cc(C(=O)NCc2ccc(C)cc2)c(=O)c2cc(S(=O)(=O)N3CCc4ccccc4C3)ccc21,7.01%
21,COC(=O)C1=C(c2ccccc2)c2ccccc2S(=O)(=O)N1CC(=O)Nc1ccccc1C(F)(F)F,-5.56%
22,CC(Oc1ccc(Br)cc1)C(=O)NC1CCCCCC1 (stereo not drawn),25.7%

row,SMILES,"activity change, negative = inhibition"
1,CCOc1cc(-c2nnc(SCC(=O)NC3CCCCC3)nc2-c2ccc(OC)c(OCC)c2)ccc1OC,8.79%
2,CCOC(=O)CSC1=C(C#N)C(c2sccc2C)CC(=O)N1 (stereo not drawn),-85.4% (active)
3,CCOC(=O)c1ccc(NC(=O)c2nc(SCc3ccc(F)cc3)ncc2Cl)cc1,13.6%
4,CC(=O)Nc1ccc(C(=O)Nc2cccc(S(=O)(=O)NC3=NCCC3)c2)cc1,-22.7%
5,Cc1nc(CNS(=O)(=O)c2ccc(Oc3ccccc3)cc2)cs1,-90.1% (active)
6,O=C(CCn1c(=O)c2sccc2n(Cc2ccc(F)cc2)c1=O)NCc1ccc2c(c1)OCO2,14.2%
7,CCCC[C@@H]1CN=C(N)N1CCc1cc(C(F)(F)F)cc(C(F)(F)F)c1,-75% (active)
8,O=C(Nc1ccc(Br)cc1)c1cc2nc(-c3ccccc3)cc(-c3ccccc3)n2n1,22.2%
9,Cc1cccc(CN2CCN(C3CN(Cc4cn(Cc5cc(C)cc(C)c5)nn4)S(=O)(=O)C3)CC2)c1 (stereo not drawn),-101% (active)
10,CCC(Sc1nnc(-c2ccc(OC)cc2)c(-c2ccc(OC)cc2)n1)C(=O)NC1CCCCC1 (stereo not drawn),5.23%
11,Cc1ccc(-n2c(=O)c3cccnc3n2CC(=O)NCc2ccc(F)cc2)cc1C,-0.36%
12,COc1cc(OC)c(NC(=O)c2nc(-c3ccncc3)no2)cc1Cl,-9.36%
13,COc1ccccc1/C=C/C1=NC(=C\N(C)C)/C(=O)O1,64.2%
14,Cc1ccccc1NC(=O)c1ccc(COc2ccc3c(C)cc(=O)oc3c2)cc1,10.2%
15,COc1ccc(-c2ccc(Nc3ccc(S(=O)(=O)N4CCCC4)cc3)nn2)cc1OC,-67% (active)
16,O=C(N/N=C/c1ccc(O)c(O)c1)C1c2ccccc2Oc2ccccc21,23.9%
17,CCOC(=O)c1ccc(CSc2nnc3cc(C)c4ccccc4n23)cc1,0.725%
18,CCOc1ccc2c(=O)c(-c3ccc4c(c3)OCCCO4)c(C)oc2c1,20.1%
19,Cc1cccc(OCC(=O)Nc2ccc(C(=O)O)cc2NC(=O)COc2cccc(C)c2)c1,-3.05%
20,O=[N+]([O-])c1ccc(C(S(=O)(=O)Cc2ccccc2)S(=O)(=O)Cc2ccccc2)cc1,-20.9%
21,CCCCn1cc(S(=O)(=O)c2ccc(OCC)cc2)c(=O)c2cc(OC)c(OC)cc21,44.7%
22,C/C(=N/NC(=O)CC(=O)N/N=C(\C)c1ccc([N+](=O)[O-])cc1)c1ccc([N+](=O)[O-])cc1,-9.56%

row,SMILES,"activity change, negative = inhibition"
1,COCCn1cnnc1SCC(=O)Nc1cccc(S(=O)(=O)N2CCCCC2)c1,-23.6%
2,O=C(Nc1ccc2oc(-c3ccc(O)c(Br)c3)nc2c1)c1cc2ccccc2o1,17.1%
3,COc1ccc(Cl)cc1N(C)C(=O)c1cc2c(=O)oc3ccc(C)cc3c2s1,-13.9%
4,CC(=O)Nc1ccc(S(=O)(=O)N2CCN(c3ccccc3)CC2)cc1,-20.6%
5,COc1ccc2c(c1)C(C)=CC(C)(C)N2C(=O)Nc1ccccc1,-99.4% (active)
6,CCn1c(=O)c(=O)n(CC)c2cc(S(=O)(=O)N3CCc4ccccc43)ccc21,-35.5%
7,CCCSc1nc2sc3c(c2c(=O)n1-c1cccc(Br)c1)CC(C)(C)OC3,-0.221%
8,O=C1CCC([N+](=O)[O-])C(c2ccccc2Br)N1 (stereo not drawn),-6.17%
9,Cc1nc(-c2ccc([N+](=O)[O-])cc2)c(-c2ccccc2)o1,-90.1% (active)
10,COc1ccc(C(=O)COC(=O)CCCC(=O)Nc2cc(C(F)(F)F)ccc2Cl)cc1,-1.47%
11,Cn1c(C(=O)NCCCN2CCN(c3cccc(Cl)c3)CC2)cc2c(=O)n(C)c3ccccc3c21,-68.6% (active)
12,CN(C)CC1Oc2ccccc2OC1(O)c1ccccc1 (stereo not drawn),-104% (active)
13,Cc1ccc(-c2nc(CS(=O)(=O)CC(=O)NCc3ccccc3Cl)c(C)o2)cc1,-14.3%
14,CC(=O)c1ccc(N2CCN(c3nc4c(S(=O)(=O)c5ccccc5)nnn4c4ccc(Cl)cc34)CC2)cc1,8.15%
15,CCOC(=O)c1ccc(NC2=CC(c3ccc(OCC)cc3)N(c3ccc(C(=O)OCC)cc3)C2=O)cc1 (stereo not drawn),18.7%
16,S=C(NCc1ccc(Cl)cc1)NC12CC3CC(CC(C3)C1)C2,-100% (active)
17,COc1ccc(NC(=O)C2(C)Cc3c(-c4ccc(C(N)=O)cc4)ccnc3O2)cc1 (stereo not drawn),32.9%
18,Cc1ccc(C(=O)Nc2ccc(C(=O)O)cc2)cc1S(=O)(=O)Nc1ccccc1,6.44%
19,Cc1cc(C)c2oc(-c3cccc(NC(=O)c4cccc(F)c4)c3C)nc2c1,-0.821%
20,CC(C)OCCCNc1ncnc2c1[nH]c1ccc(F)cc12,-79% (active)
21,CCOC(=O)c1cc2c(=O)n3ccccc3nc2n(CC2CCCO2)c1=NC(=O)c1ccc(C(C)(C)C)cc1 (stereo not drawn),23.6%
22,O=C(Nc1ccc2nc(SCC(=O)N3CCCc4ccccc43)sc2c1)c1ccc(F)cc1,-5.14%
